This passage reports growth inhibition results from PubChem BioAssay (NCI).

About 79,000 compounds went through this panel and 15% of them were active in at least one assay; those are over-represented in the sample as a whole. Unmarked numbers belong to inactive results. The source made the active and inactive calls. Rule as the data show it: active = growth inhibition above about 70%; inactive = the rest.

Experiment [1] can be described thus: NCI Yeast Anticancer Drug Screen. Data for the rad50 strain (AID 155).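 Also: 0% = growth of vehicle-only cultures of the same strain.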 As to conditions: S. cerevisiae rad50 strain growth inhibition, stronger effect = higher value. The gist of the method:
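DNA repair mutant yeast, compound exposure, growth read-out; inhibition is taken relative to vehicle.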

Experiment [2] can be described thus: NCI Yeast Anticancer Drug Screen. Data for the mec2-1 strain (AID 157). As to conditions: S. cerevisiae mec2-1 strain, stronger effect = higher value. In a few lines:
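Growth inhibition is read against vehicle-treated controls after compound exposure of the mec2-1 yeast strain, which is defective in DNA damage repair or cell cycle control.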

The nature of experiment [3]: NCI Yeast Anticancer Drug Screen. Data for the sgs1 mgt1 strain (AID 161).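 Also: 0% = growth of cultures given vehicle only.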 To be noted: S. cerevisiae sgs1 mgt1 strain, stronger effect = higher value. The gist of the method:
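Growth of a repair-deficient yeast mutant was monitored after compound treatment and expressed as inhibition relative to vehicle-treated cultures.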

Experiment [4] in a line: NCI Yeast Anticancer Drug Screen. Data for the cln2 rad14 strain (AID 165).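 Also: 0% = growth equal to vehicle treated cultures.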 As to conditions: S. cerevisiae cln2 rad14 strain, stronger effect = higher value. In a few lines: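 Growth inhibition, relative to vehicle-treated controls, is the read-out. The test organism is a yeast strain with defined genetic alterations, cln2 rad14.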
Experiment [5] is described as follows: NCI Yeast Anticancer Drug Screen. Data for the bub3 strain (AID 167). To be noted: S. cerevisiae bub3 mutant strain, stronger effect = higher value. In a few lines: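 In this screen, a yeast mutant lacking normal mitotic checkpoint function is challenged with compound. Relative growth versus vehicle gives the inhibition value.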
Experiment [6] can be described thus: NCI Yeast Anticancer Drug Screen. Data for the mlh1 rad18 strain (AID 175). As to conditions: S. cerevisiae mlh1 rad18 strain growth inhibition, stronger effect = higher value. In a few lines:
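Cells of a genetically altered yeast strain, deficient in DNA damage repair, were treated with compound. Their growth was then compared with that of vehicle-treated cultures to give inhibition.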

[7] abbreviates: at 5.0 µM (retest, dose inferred, filed as 0.5).
Where [8] appears, read: at 50.0 µM (retest, dose inferred, filed as 5.0).

On to `Brc1ccc(N=NN2CCCC2)cc1`, for which the growth inhibition in experiment [1] (setting [7]) is 14%; in experiment [1] (setting [8]), 12%; in experiment [1] (at 50.0 µM), 74% (active); in experiment [2] (setting [7]) it was 0%; in experiment [2] (setting [8]), 8%; in experiment [2] (at 50.0 µM), 59.6%. The growth inhibition in experiment [3] (setting [7]) is 33%; in experiment [3] (setting [8]), 33%; in experiment [3] (at 50.0 µM) it was 86.4% (active); in experiment [4] (setting [7]), 36%; in experiment [4] (setting [8]), 36%; in experiment [4] (at 50.0 µM), 68%. In addition, the growth inhibition was 30% in experiment [5] (setting [7]); 37% in experiment [5] (setting [8]); 85.6% (active) in experiment [5] (at 50.0 µM); 7% in experiment [6] (setting [7]); 5% in experiment [6] (setting [8]); 86.1% (active) in experiment [6] (at 50.0 µM).
In the case of `COc1ccc(N)c([N+](=O)[O-])c1`, the growth inhibition in experiment [1] (setting [7]) is -5%; in experiment [1] (setting [8]), 13%; in experiment [1] (at 50.0 µM), 41.8%; in experiment [2] (setting [7]), 1%; in experiment [2] (setting [8]), 23%; in experiment [2] (at 50.0 µM), 58%. The growth inhibition in experiment [3] (setting [7]) is -2%; in experiment [3] (setting [8]), 12%; in experiment [3] (at 50.0 µM), 69.5%; in experiment [4] (setting [7]), -1%; in experiment [4] (setting [8]) it was 10%; in experiment [4] (at 50.0 µM), 39%. Moreover, the growth inhibition is 2% in experiment [5] (setting [7]); 30% in experiment [5] (setting [8]); 48.9% in experiment [5] (at 50.0 µM); -4% in experiment [6] (setting [7]); 31% in experiment [6] (setting [8]); 27.9% in experiment [6] (at 50.0 µM).
Consider `CCCCN(CC(O)c1ccc(Cl)cc1)c1ccccc1` (stereo not given), for which the growth inhibition in experiment [1] (setting [7]) was -1%; in experiment [1] (setting [8]) it was 99% (active); in experiment [1] (at 50.0 µM) it was 98.8% (active); in experiment [2] (setting [7]), -2%; in experiment [2] (setting [8]), 99% (active); in experiment [2] (at 50.0 µM) it was 98.8% (active). Moreover, the growth inhibition in experiment [3] (setting [7]) was -6%; in experiment [3] (setting [8]) it was 98% (active); in experiment [3] (at 50.0 µM), 98.8% (active); in experiment [4] (setting [7]), 1%; in experiment [4] (setting [8]) it was 93% (active); in experiment [4] (at 50.0 µM), 98.5% (active). The growth inhibition was 1% in experiment [5] (setting [7]); 98% (active) in experiment [5] (setting [8]); 95% (active) in experiment [5] (at 50.0 µM); 1% in experiment [6] (setting [7]); 99% (active) in experiment [6] (setting [8]); 96.7% (active) in experiment [6] (at 50.0 µM).
For `COc1ccc(C(C)(C)c2cc3c(cc2OCCO)OCO3)cc1`, the growth inhibition was -1% in experiment [1] (setting [7]); 82% (active) in experiment [1] (setting [8]); 89.8% (active) in experiment [1] (at 50.0 µM); 1% in experiment [2] (setting [7]); 90% (active) in experiment [2] (setting [8]); 92.2% (active) in experiment [2] (at 50.0 µM). For the same molecule, the growth inhibition was 4% in experiment [3] (setting [7]); 92% (active) in experiment [3] (setting [8]); 97% (active) in experiment [3] (at 50.0 µM); 0% in experiment [4] (setting [7]); 70% (active) in experiment [4] (setting [8]); 60.1% in experiment [4] (at 50.0 µM). The growth inhibition is 13% in experiment [5] (setting [7]); 90% (active) in experiment [5] (setting [8]); 90.2% (active) in experiment [5] (at 50.0 µM); 1% in experiment [6] (setting [7]); 94% (active) in experiment [6] (setting [8]); 93.3% (active) in experiment [6] (at 50.0 µM).
`COc1ccc(NC(=O)C(Cc2ccccc2)NC(C)=O)cc1` (stereo not given): the growth inhibition in experiment [1] (setting [7]) was 9%; in experiment [1] (setting [8]), 7%; in experiment [1] (at 50.0 µM), 48.6%; in experiment [2] (setting [7]) it was 1%; in experiment [2] (setting [8]), -9%; in experiment [2] (at 50.0 µM), -5.75%. For the same molecule, the growth inhibition in experiment [3] (setting [7]) is -12%; in experiment [3] (setting [8]), -14%; in experiment [3] (at 50.0 µM), 3.15%; in experiment [4] (setting [7]), -5%; in experiment [4] (setting [8]), 1%; in experiment [4] (at 50.0 µM), -55.5%. For the same molecule, the growth inhibition in experiment [5] (setting [7]) is -4%; in experiment [5] (setting [8]), -2%; in experiment [5] (at 50.0 µM), 9.7%; in experiment [6] (setting [7]), -1%; in experiment [6] (setting [8]), -25%; in experiment [6] (at 50.0 µM), 6.2%.
As to `CC(C)/C(Cl)=N/OC(NC(=O)Nc1ccc(Cl)c(Cl)c1)(C(F)(F)F)C(F)(F)F`, the growth inhibition in experiment [1] (setting [7]) is 7%; in experiment [1] (setting [8]), 99% (active); in experiment [1] (at 50.0 µM) it was 99.2% (active); in experiment [2] (setting [7]), 9%; in experiment [2] (setting [8]) it was 100% (active); in experiment [2] (at 50.0 µM), 99.6% (active). Also, the growth inhibition in experiment [3] (setting [7]) was 5%; in experiment [3] (setting [8]), 100% (active); in experiment [3] (at 50.0 µM), 99.5% (active); in experiment [4] (setting [7]), 26%; in experiment [4] (setting [8]), 99% (active); in experiment [4] (at 50.0 µM), 99.2% (active). Moreover, the growth inhibition in experiment [5] (setting [7]) is 40%; in experiment [5] (setting [8]), 100% (active); in experiment [5] (at 50.0 µM), 99.5% (active); in experiment [6] (setting [7]) it was 23%; in experiment [6] (setting [8]), 99% (active); in experiment [6] (at 50.0 µM), 99.5% (active).
Regarding `O=C1OC(=O)c2cc([N+](=O)[O-])cc3cccc1c23`, the growth inhibition was 3% in experiment [1] (setting [7]); 97% (active) in experiment [1] (setting [8]); 22.9% in experiment [1] (at 50.0 µM); 13% in experiment [2] (setting [7]); 99% (active) in experiment [2] (setting [8]); 36.2% in experiment [2] (at 50.0 µM). For the same molecule, the growth inhibition in experiment [3] (setting [7]) was 3%; in experiment [3] (setting [8]) it was 99% (active); in experiment [3] (at 50.0 µM), 29.2%; in experiment [4] (setting [7]), 22%; in experiment [4] (setting [8]), 98% (active); in experiment [4] (at 50.0 µM), 36.6%. In addition, the growth inhibition was 21% in experiment [5] (setting [7]); 99% (active) in experiment [5] (setting [8]); 47.5% in experiment [5] (at 50.0 µM); 8% in experiment [6] (setting [7]); 99% (active) in experiment [6] (setting [8]); 76.7% (active) in experiment [6] (at 50.0 µM).
For `Cc1ccc2c(c1)C1(SC(CC(=O)O)C(=O)N1c1ccc(Cl)cc1)C(=O)N2` (stereo not given), the growth inhibition was 4% in experiment [1] (setting [7]); 5% in experiment [1] (setting [8]); 2.3% in experiment [1] (at 50.0 µM); 0% in experiment [2] (setting [7]); -1% in experiment [2] (setting [8]); 12.3% in experiment [2] (at 50.0 µM). The growth inhibition was 1% in experiment [3] (setting [7]); -6% in experiment [3] (setting [8]); -6.85% in experiment [3] (at 50.0 µM); -1% in experiment [4] (setting [7]); -4% in experiment [4] (setting [8]); -4.2% in experiment [4] (at 50.0 µM). The growth inhibition in experiment [5] (setting [7]) was 1%; in experiment [5] (setting [8]) it was 0%; in experiment [5] (at 50.0 µM) it was -2.8%; in experiment [6] (setting [7]) it was 0%; in experiment [6] (setting [8]), -49%; in experiment [6] (at 50.0 µM) it was 10.5%.
Turning to `COc1cc(C2C=C(c3ccccc3)Oc3cc4c(cc32)OCO4)cc(OC)c1OC` (stereo not given), the growth inhibition in experiment [1] (setting [7]) is 8%; in experiment [1] (setting [8]), 21%; in experiment [1] (at 50.0 µM), -30.1%; in experiment [2] (setting [7]), -11%; in experiment [2] (setting [8]), 16%; in experiment [2] (at 50.0 µM), -39.9%. Moreover, the growth inhibition in experiment [3] (setting [7]) is -13%; in experiment [3] (setting [8]), 25%; in experiment [3] (at 50.0 µM), -7.8%; in experiment [4] (setting [7]) it was -10%; in experiment [4] (setting [8]) it was 27%; in experiment [4] (at 50.0 µM), -5.3%. Further, the growth inhibition in experiment [5] (setting [7]) was -33%; in experiment [5] (setting [8]), 38%; in experiment [5] (at 50.0 µM), 11.9%; in experiment [6] (setting [7]), 1%; in experiment [6] (setting [8]), 23%; in experiment [6] (at 50.0 µM), 3.4%.
For `O=c1ccc([N+](=O)[O-])c[nH]1.[Ag]`, the growth inhibition in experiment [1] (setting [7]) was 98% (active); in experiment [1] (setting [8]), 98% (active); in experiment [1] (at 50.0 µM), 99.5% (active); in experiment [2] (setting [7]), 99% (active); in experiment [2] (setting [8]), 99% (active); in experiment [2] (at 50.0 µM) it was 99.3% (active). Besides, the growth inhibition is 99% (active) in experiment [3] (setting [7]); 98% (active) in experiment [3] (setting [8]); 99.1% (active) in experiment [3] (at 50.0 µM); 98% (active) in experiment [4] (setting [7]); 100% (active) in experiment [4] (setting [8]); 98.2% (active) in experiment [4] (at 50.0 µM). The growth inhibition in experiment [5] (setting [7]) is 98% (active); in experiment [5] (setting [8]), 98% (active); in experiment [5] (at 50.0 µM), 98.3% (active); in experiment [6] (setting [7]), 98% (active); in experiment [6] (setting [8]) it was 97% (active); in experiment [6] (at 50.0 µM) it was 99% (active).
